According to PubChem BioAssay (NCI):
The panel holds about 83,000 compounds, 20% with a hit somewhere; the sample as a whole holds those more often.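 Negative percent growth values reflect cell death: -40 means 40% of the cells present at the start died, and -100 means all died.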 Unmarked numbers belong to inactive results. The source made the active and inactive calls. Rule for the calls: active = growth percent below 10; inactive = the rest.

Assays:
Assay in all cases: NCI-60 one-dose screen, 48 h (100 = growth as untreated, 0 = no growth, -100 = all killed)
HCT-15 colon = conditions: 10 µM unless noted
HT29 colon = conditions: 10 µM unless noted
SNB-75 CNS = conditions: 10 µM unless noted
SNB-19 CNS = conditions: 10 µM unless noted
U251 CNS = conditions: 10 µM unless noted
PC-3 prostate = conditions: 10 µM unless noted
SK-MEL-5 melanoma = conditions: 10 µM unless noted
UACC-62 melanoma = conditions: 10 µM unless noted
LOX IMVI melanoma = conditions: 10 µM
SK-MEL-28 melanoma = conditions: 10 µM unless noted
SK-MEL-2 melanoma = conditions: 10 µM unless noted
EKVX NSCLC = conditions: 10 µM unless noted
SN12C renal = conditions: 10 µM unless noted
UO-31 renal = conditions: 10 µM unless noted
TK-10 renal = conditions: 10 µM unless noted
ACHN renal = conditions: 10 µM unless noted
CAKI-1 renal = conditions: 10 µM unless noted
A498 renal = conditions: 10 µM unless noted
CCRF-CEM leukemia = conditions: 10 µM unless noted
MOLT-4 leukemia = conditions: 10 µM unless noted

Row | SMILES | growth (HCT-15 colon) | growth (HT29 colon) | growth (SNB-75 CNS) | growth (SNB-19 CNS) | growth (U251 CNS) | growth (PC-3 prostate) | growth (SK-MEL-5 melanoma) | growth (UACC-62 melanoma) | growth (LOX IMVI melanoma) | growth (SK-MEL-28 melanoma) | growth (SK-MEL-2 melanoma) | growth (EKVX NSCLC) | growth (SN12C renal) | growth (UO-31 renal) | growth (TK-10 renal) | growth (ACHN renal) | growth (CAKI-1 renal) | growth (A498 renal) | growth (CCRF-CEM leukemia) | growth (MOLT-4 leukemia)
1 | COc1ccc2oc(=O)c(C3(C)NC(=O)c4c(/C=C/C(=O)OC(C)(C)C)cccc4N3)cc2c1 (stereo not given) | 32.6% | 39.1% | 56.3% | 50.8% | 48.4% | 15.6% | -59.8% (active) | 20.4% | 49.1% | 40.6% | 7.6% (active) | 37.1% | 40.6% | 25% | 56.7% | 28.6% | 39.9% | 57.8% | 32.1% | 18.1%
2 | Cn1cc(-c2cc(N)n3nc(-c4cn(C)c5ccccc45)cc3n2)c2cc(Br)ccc21 | -79.1% (active) | -65.1% (active) | -35.7% (active) | 7.16% (active) | -72% (active) | -34% (active) | -63.5% (active) | -59.7% (active) | -85.3% (active) | -86.4% (active) | -84.5% (active) | -22.1% (active) | -43.9% (active) | -84.2% (active) | -27.8% (active) | -31.7% (active) | -75.3% (active) | -26.3% (active) | -4.52% (active) | -0.0957% (active)
3 | CC1(C)CC[C@]2(C(=O)O)CC[C@]3(C)C(=CCC4[C@@]5(C)C[C@@H](O)[C@@H]6OC(c7ccco7)OC[C@@]6(C)C5CC[C@]43C)C2C1 (stereo not given in full) | 20.7% | 21.3% | 72.2% | 28.4% | 16.8% | 20.8% | -33.2% (active) | -7.05% (active) | 22.9% | 24.9% | -23.4% (active) | 22.8% | 20% | 22.7% | 29.2% | 7.44% (active) | 33.1% | 62.4% | 21.7% | 21%
4 | O=C(O)Cn1c(O)c(/C=C2/C=c3cc4c(cc3=NC2=O)OCCO4)sc1=S | 98.5% | 119% | 101% | 97.9% | 109% | 106% | 107% | 94.8% | 93.6% | 116% | 117% | 101% | 97.5% | 89.9% | 110% | 119% | 99.3% | 118% | 97.3% | 105%
5 | CC(C)C(C(=O)O)n1c(O)c(/C=C2/C=c3cc4c(cc3=NC2=O)OCO4)sc1=S (stereo not given) | 101% | 119% | 101% | 94.4% | 106% | 106% | 103% | 89.2% | 94% | 110% | 104% | 99.3% | 96.6% | 78.2% | 89.8% | 111% | 93% | 102% | 106% | 104%
6 | O=C(NN1C(=O)/C(=C/C=C/c2ccc([N+](=O)[O-])o2)SC1=S)c1cccc(O)c1 | -65.1% (active) | -67.2% (active) | -71.3% (active) | -96.5% (active) | -96.2% (active) | -40.2% (active) | -100% (active) | -97.4% (active) | -93.5% (active) | -100% (active) | -88.2% (active) | -96.8% (active) | -99.8% (active) | -98.6% (active) | -96.3% (active) | -100% (active) | -100% (active) | 2.42% (active) | 0.334% (active) | 2.92% (active)
7 | CN(C)c1nc(NCCNS(=O)(=O)c2ccc(C3=Nc4c(N)nc(N)nc4NC(c4ccc(C(F)(F)F)cc4)C3)cc2)nc(Nc2ccc(F)cc2)n1 (stereo not given) | 18.7% | -69.6% (active) | 31.7% | 22.9% | 0.0667% (active) | 17.8% | -77.1% (active) | -51% (active) | -78.2% (active) | 14% | -82% (active) | 26.2% | 30.8% | 84.7% | 59.4% | 58.5% | 63.1% | 41.6% | 8.86% (active) | 9.04% (active)
